Bioassay records: PubChem, National Center for Advancing Translational Sciences (NCATS)
In the library only some 1.2% were active in any assay of this set; here they are far more common.
hERG WT inh: KCNH2 (human, wildtype) channel inhibition. hit rate 0.37% among 340,000. Q12809. activity change, % at 1.84 µM. U2OS, BacMam KCNH2, thallium flux FluxOr; active compounds read low;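 active means maximum activity change below -70%; inconclusive means maximum activity change between -70% and -50%; inactive means maximum activity change above -50%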; further: on the % scale 0 is the no-effect control and ±100 the full control effect
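U2OS cells were transduced with wild-type KCNH2 virus (2.03 x 10^8 / mL) for 4 h at room temperature, then cultured overnight at 37 C. Thallium flux was read with FluxOr dye. Rate constants were normalized to DMSO controls.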
KCNH2 3.1 inh: KCNH2 3.1 (human) potassium channel inhibition. U2OS KCNH2 3.1, thallium flux FluxOr; active compounds read low. activity change, % (tested at about 1.8 µM). hit rate 0.95% among 340,000;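 active means maximum activity change below -70%; inconclusive means maximum activity change from -70% to -50%; inactive means maximum activity change above -50%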;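 further: thallium influx rate constant from kinetic fluorescence after stimulation buffer; on the % scale 0 is the no-effect control and ±100 the full control effect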
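Channel expression came from 3.1 mutant virus (1.77 x 10^8 /mL) applied to suspended U2OS cells for 4 h. Flux was tracked with FluxOr dye plus Red40 quencher, and kinetic rate constants normalized to controls.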
TRPV1 PAM: potentiators of human vanilloid receptor 1 (TRPV1) | TRPV1-expressing cells, Fluo-8 calcium influx, capsaicin EC20 potentiation | Q8NER1 | AID 540277 | hit rate 0.02% among 320,000 | potentiation, % at 8.33 µM; in the data active means potentiation above about 80%; inconclusive means between about 30% and that limit; further: 0% is about no effect
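TRPV1-expressing cells were cultured overnight at 35.5C and loaded with Fluo-8 calcium dye for 40 to 90 min at room temperature. After a 10 s baseline, compound was added and calcium influx was read kinetically for 3 min (ex 480/em 520 nm).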
TRPV1 agonist: human TRPV1 agonism; TRPV1-expressing cells, Fluo-8 calcium influx, agonist mode; activation, % at 8.33 µM; hit rate 0.19% among 320,000; in the data active means activation above about 80%; inconclusive means between about 30% and that limit; further: 0% is about no effect
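Fluo-8 calcium influx in TRPV1-expressing cells, kinetic read (ex 480/em 520 nm). Compound added and read 3 min for agonist activity, followed by capsaicin at EC20 final and 2 min further read for enhancement.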
Starred values were filed as active, the others as inactive; i = inactive; ? = inconclusive; nt = not tested or not shown.

SMILES	hERG WT inh	KCNH2 3.1 inh	TRPV1 PAM	TRPV1 agonist
CC1CCCN(C(=O)c2ccc([N+](=O)[O-])o2)C1 (stereo unspecified)	-5	10	3	2
Cc1cc(C)n(-c2ccc(Cl)c(C(=O)Nc3ccc(-c4nnc5n4CCCCC5)cc3)n2)n1	-1	-12	-10	0
CCOC(=O)C1(CCCc2ccccc2)CCN(C(=O)c2n[nH]c(CC)c2C)CC1	27	-17	nt	nt
CN1CCN(c2ccccc2NC(=O)c2ccc([N+](=O)[O-])cc2Cl)CC1	10	4	-12	-5
O=C(CC(NC(=O)C(F)(F)F)c1ccccc1)Nc1nnc(CCc2ccccc2)s1 (stereo unspecified)	3	-6	-2	-3
N/C(=N\c1nc2c(c(=O)[nH]1)CCC2)Nc1cccc2ccccc12	9	-78*	-2	-1
CCN(CC)CCN(C(=O)/C=C/c1cccs1)c1nc2ccc(Cl)cc2s1	-149*	-100*	-8	-1
COc1ccc(S(=O)(=O)NNC(=O)c2cccs2)cc1	-2	-104*	19	-6
COC(=O)c1c(NC(=O)C(=O)N2CCOCC2)sc2c1CCCC2	4	23	-27	87*
CCOC(=O)N1CCN(C(=O)c2ccc(N3CC4CC(C3)c3cccc(=O)n3C4)c(NC(=O)c3ccc(F)cc3)c2)CC1 (stereo unspecified)	-163*	2	-4	-1
COc1ccc(S(=O)(=O)N2CCN(c3ccccc3F)CC2)cc1-c1noc(C)n1	nt	nt	24	1
CCOC(=O)c1ccc(NC(=O)N2CCN(c3cccc(OC)c3)CC2)cc1	-13	-13	-20	99*
Cc1cc(C)n(CC(=O)O)n1	-7	-182*	13	0
CSCCC1NC(=O)C(C(C)=Nc2ccccc2)=C1O (stereo unspecified)	2	-4	nt	nt
O=[N+]([O-])c1ccc2c(c1)C(O)n1ncnc1S2 (stereo unspecified)	-10	-84*	0	-1
COc1ccccc1N1CCN(C(=O)[C@@H]2CCCN2C2=NS(=O)(=O)c3ccccc32)CC1	-2	11	nt	nt
c1ccc(Nc2ncnc3c2oc2ccccc23)cc1	0	3	-5	81*
COc1ccc(C(=O)NNC(=O)CSc2ccccc2)cc1	-2	21	5	2
O=C(c1cc(COc2ccc(F)c(F)c2)on1)N1CCN(C2CCCCC2)C(=O)C1	-6	-125*	-24	23
Cc1ccc(S(=O)(=O)N2CCN(CC(=O)Nc3ccc([N+](=O)[O-])cc3)CC2)cc1C	-76*	-92*	-4	4
COc1ccccc1CN1CC(C(=O)NCCCCc2ccccn2)CCC1=O (stereo unspecified)	-10	-6	nt	nt
O=C(Nc1ccnn1C1CCN(Cc2ccc(CO)o2)CC1)c1cccc(F)c1	-12	-13	nt	nt
Nc1nc(-c2ccccc2)c(-c2ccccc2)n1N	-10	-7	0	8
Cc1ccn(CCC(=O)NC2CC(C)(C)Cc3c2cnn3-c2ccccc2C)n1 (stereo unspecified)	1	13	-3	2
CN(Cc1ccccc1)C(=O)c1ccc(NC(=O)Cc2ccc(NC(=O)C3CCN(S(=O)(=O)c4cccc([N+](=O)[O-])c4)CC3)cc2)cc1	-8	?	nt	nt
SMILES	hERG WT inh	KCNH2 3.1 inh	TRPV1 PAM	TRPV1 agonist
CN1CCC(=NNc2ccc(S(=O)(=O)N3CCOCC3)cc2[N+](=O)[O-])CC1	0	1	1	-1
CCOC(=O)C(C)Sc1nc2c(c(=O)[nH]c(=O)n2C)n1Cc1ccc(Cl)cc1 (stereo unspecified)	?	-91*	1	11
COC(=O)c1ccc(OCC(O)CNC2CCCC2)cc1 (stereo unspecified)	3	-6	-2	3
CCOC(=O)C1=C(C(=O)OCC)N(Cc2ccccc2)CCC1=O	-5	2	nt	nt
COC(=O)c1c(N)sc(Cc2ccccc2)c1C	1	-103*	16	0
COC(=O)c1cc(C(=O)c2cc(Cl)ccc2O)coc1=N	-172*	-5	17	-2
c1ccc2c(c1)oc1c(Nc3ccc(CN4CCOCC4)cc3)ncnc12	3	-25	-8	84*
COc1ccc(CN2CCC(CO)(Cc3cccc(C(F)(F)F)c3)CC2)cc1Cn1cccn1	-26	-84*	-6	11
Cc1cc(N2CCOCC2)nc2ccc(NC(=S)N3CCN(c4ccccc4)CC3)cc12	0	17	-10	-2
O=C(CN1CCCCC1)N/N=C/c1ccccc1OCc1ccccc1	2	-81*	-1	1
COc1ccc(NC(=O)/C=C/c2ccccc2)c([N+](=O)[O-])c1	-6	-13	-18	20
COc1ccc(CCn2c(C)cc(C(=O)CCl)c2C)cc1OC	4	-4	5	2
Cc1nc2c(C)cccn2c1C(=O)c1ccccc1	-5	-84*	-11	5
